This is a sample that favours compounds with a hit; in the whole collection about 1.6% have one here.
p53ts 39C tox – qHTS Screen for Compounds that Selectively Target Cancer Cells with p53 Mutations: Cytotoxicity of p53ts Cells at the Nonpermissive Temperature; H1299-p53A138V viability at 39C, ATP luminescence, 24 h; Potency, µM (doses to about 46.1 µM), inactives show at the top dose activity change, negative = cell killing, hits mostly cytotoxic; hit rate 1.5% among 130,000; AID 902, 2007; also: % is scaled to controls: 0 for no effect and ±100 for the full control effect; nearly all actives have a fitted effect of over 55% in size
Imprint erasure – qHTS Assay for Compounds that Induce Erasure of Genomic Imprints; Potency, µM (highest dose often 60.7 µM), for inactives: at the highest dose activity change, positive = activation, most hits filed as activators; AID 1948, 2009; hit rate 0.02% among 110,000; mouse ES Peg3-LacZ reporter, beta-gal luminescence, 40 h
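Readout: BetaGlo luminescence (5 min, room temp) for LacZ from the normally silent maternal Peg3 allele in female Peg3LacZ-Neo ES cells. Cells 300/well, 40 h, 37C, 5% CO2. Data normalized per plate to negative controls.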
p53ts 32C tox – qHTS Screen for Compounds that Selectively Target Cancer Cells with p53 Mutations: Cytotoxicity of p53ts Cells at the Permissive Temperature; H1299-p53A138V at 32C, ATP luminescence viability, 24 h; Potency, µM (titrated, usually from 46.1 µM), for inactives: at the top dose activity change, negative = cytotoxicity, actives largely listed as cytotoxic; hit rate 0.93% among 130,000;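 also: 0% = DMSO and -100% = full killing by reference compound; nearly all actives have a fitted effect of over 55% in size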
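Viability by ATPlite luminescence after 24 h compound treatment (up to 46 uM) at the permissive 32C. Cells are H1299 carrying p53 A138V. Scale runs from DMSO basal to 100 uM tamoxifen as full kill; AC50 from Hill fits.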
Active calls of the source: *; ? = inconclusive; . = not tested or not shown; [ ] = dose if it differs, or a comment. Calls follow the shape of the dose curve; as a rule, active = well fitted curve in the direction sought with a large enough effect; inconclusive = small, poorly fitted or top-dose-only effect, or another doubt; inactive = no such curve, though single readings can be large; an effect the other way counts as inactive or inconclusive. Potency is read from the fitted curve at half-maximal effect.

SMILES	p53ts 39C tox	Imprint erasure	p53ts 32C tox
Cc1cc(C)n2nc(CNC(=O)c3cccc(Cl)c3)nc2n1	9%	21%[10.9 µM]	-2%
Clc1cccc(-n2ncc3c(NC4CCCCCC4)ncnc32)c1	-24%	-19%[10.9 µM]	2%
CCc1ccc(S(=O)(=O)Nc2cccc(-c3ccc(N4CCC(C)CC4)nn3)c2)s1	10µM*	6%[10.9 µM]	13µM*
CCCC[C@@H]1C[C@H]1C(NC(=O)c1ccccc1)c1ccc(Cl)cc1 (some centres not stated)	-8%	-16%	-3%
O=C(Cn1nc2c(cc1=O)CCCC2)NCc1ccccc1Cl	16%	13%[10.9 µM]	4%
Cc1ccccc1OCCCN1C(=O)C(=O)c2cccc(C)c21	-19%	-29%	-19%
CC1CCN(Cc2c(O)ccc3c(=O)c(-c4cccc(Cl)c4)c(C(F)(F)F)oc23)CC1	11%	-5%[10.9 µM]	4%
O=C(NCCc1ccccc1)c1ccc(CSc2nc3cccnc3n2Cc2ccc(F)cc2)cc1	.	.	15%
O=C(CN1CCN(CC(=O)Nc2ccccc2Cl)CC1)Nc1ccc2c(c1)OCCO2	-7%	-15%	-11%
CC(C)CCNC(=O)[C@@H](c1ccccc1)N1Cc2ccccc2C1=O	-13%	-4%[10.9 µM]	8%
CCc1cccc(C)c1NC(=O)Cn1cc2c(n1)CCCC2	0%	-11%[10.9 µM]	-4%
COc1ccc(NC(=O)c2c(NCc3ccc(C)o3)sc3c2CCC(C)C3)c(OC)c1 (configuration not stated)	20µM*	-24%[10.9 µM]	?
COc1ccc(-c2cc(C(=O)Oc3ccc(C)c(C)c3)c3ccccc3n2)cc1	-18%	-8%[10.9 µM]	-15%
O=c1/c(=C/c2ccccn2)sc2nc3ccccc3n12	?	7%	10µM*
COc1ccc(CCn2c3c(c(=O)[nH]c2=O)C(NC(=O)c2ccccc2OC)(C(F)(F)F)C(=O)N3)cc1OC (configuration not stated)	18%	13%[10.9 µM]	-5%
Cc1ccccc1NC(=O)Nc1ccc2nc(N3CCN(C)CC3)cc(C)c2c1	0%	8%[10.9 µM]	-14%
CCOc1ccc(-c2ccc(NS(=O)(=O)c3cc(C)c(C)cc3C)cc2)nn1	11%	-6%[10.9 µM]	11%
Cc1ccc2nc3ccc(N4CCN(C)CC4)nn3c(=O)c2c1	?	-15%	4µM*
COc1ccccc1C(=O)Nc1ccc2c(c1)OCO2	?	-63%	?
CCN(CC)c1ccc2cc(-c3nc4ccccc4n3C)c(=O)oc2c1	-14%	-23%	-12%
CCC(=O)/C=C1/Sc2ccccc2N1CC	8%	.	-12%
COc1ccc(/C=N\n2nnc3ccccc32)cc1	10µM*	-94%	13µM*
CCCCCCCNS(=O)(=O)c1cccc2c(Cl)cccc12	?	-23%	-29%
Cc1ccc2c(CC(=O)Nc3c(C(=O)c4ccc(C)c(F)c4)oc4ccccc34)coc2c1	17%	-7%[10.9 µM]	-5%
O=C1OC2(CCCCC2)OC(=O)C1=CNc1ccc2c(c1)OCO2	1%	-2%	3%
SMILES	p53ts 39C tox	Imprint erasure	p53ts 32C tox
CCCCn1c(=N)n(CCCOc2ccc(F)cc2)c2ccccc21	10µM*	-25%[10.9 µM]	?
CC(N)=NCCCC[C@@H](N)C(=O)O	.	-5%	.
CC1=C(C(=O)OC2CCCCCC2)C(c2cccc(Cl)c2)CC(=O)N1 (configuration not stated)	20µM*	-13%[10.9 µM]	-19%
CC(C)(C)n1cnc2cc(NCc3ccccc3Cl)ccc21	?	-9%[10.9 µM]	?
CCc1cc2c(nc1CC)CCN(CC/C(C)=N/O[C@@H]1O[C@H](COC(C)=O)[C@H](OC(C)=O)[C@H](OC(C)=O)[C@H]1OC(C)=O)C2	9%[9.22 µM]	.	6%[9.22 µM]
CC(C)(C)C(=O)Nc1ccc(-c2cn3ccsc3n2)cc1	0.79µM*	-52%	0.63µM*

From PubChem BioAssay
